Assay outcomes from PubChem.
A selection: hits, their analogues and other compounds. The true share with any hit is near 3.4%.
TEAD-YAP inh: TEAD-YAP interaction inhibition; HEK-TIYL cells, TEAD-Gal4/YAP UAS-luciferase luminescence; inhibition, % at 9.12 µM; actives 1.4% (n = 640,000); in the data active = inhibition above about 32%
FBW7 activator: human FBW7 E3 ligase activation, primary screen | actives 0.13% (n = 650,000) | AlphaScreen FBW7–phospho-cyclin E peptide binding, activator screen | Q969H0 | AID 1259310 | normalized activity (activation), % at 26.1 µM; in the data active = normalized activity above about 1.9%;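 note: purified mutant Fbw7 with reduced substrate affinity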
MITF inh: human MITF inhibition, primary screen. O75030. AlphaScreen MITF homodimerization, bead proximity signal. inhibition, % at 2.6 µM. actives 0.91% (n = 650,000). AID 1259374; in the data active = inhibition above about 50%
GPR151 ag: activators of human GPR151; PathHunter beta-arrestin GPR151 cells, luminescence; actives 1% (n = 650,000); Q8TDV0; activation, % at 11.2 µM; AID 1508602; in the data active = activation above about 4.9%
GPR151 confirm: human GPR151 activation, confirmation screen. 6,700 tested, under 10 active. GPR151 PathHunter beta-arrestin cells, luminescence, 90 min; % of EA-reagent control over plate median. shares compounds with GPR151 ag. activation, % at 11.2 µM;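 active = mean percent activation across replicates above the confirmation screen cutoff of 4.91%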
GPR119 ag: activates human GPR119 in a GPR151 counter-screen | actives 0.3% (n = 6,700) | activation, % at 11.2 µM | GPR119 PathHunter beta-arrestin cells, luminescence, 90 min; 0 = compound-well median, 100 = enzyme-acceptor control | AID 1508611 | shares compounds with GPR151 ag;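 active = mean percent activation in the counterscreen above 29.09%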;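 note: counterscreen on off-target GPR119 to flag nonselective hits from the GPR151 activator screen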
Target sequence (Q8TDV5 whole entry, looked up): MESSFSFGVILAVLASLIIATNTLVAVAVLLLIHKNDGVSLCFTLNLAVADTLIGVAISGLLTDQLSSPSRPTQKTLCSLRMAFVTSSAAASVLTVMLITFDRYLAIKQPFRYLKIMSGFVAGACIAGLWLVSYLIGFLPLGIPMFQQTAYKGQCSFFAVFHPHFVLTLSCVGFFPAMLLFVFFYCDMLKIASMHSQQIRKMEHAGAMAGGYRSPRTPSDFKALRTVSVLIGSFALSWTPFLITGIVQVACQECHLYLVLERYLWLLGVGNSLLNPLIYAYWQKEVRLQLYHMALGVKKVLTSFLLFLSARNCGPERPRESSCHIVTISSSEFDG
Large screens that a line does not name were inactive (follow-up assays come after a bar, where shown); ! = a repeat was not active.

Cc1ccc(S(=O)(=O)Cn2nnnc2CN2CCN(c3cc(C)ccc3C)CC2)cc1	none
Cn1c(N2CCCC(C(=O)NCCCN3CCOCC3)C2)nc2ccccc21 (configuration not stated)	none
Cc1ccc(CNC(=S)NNC(=O)c2ccc(O)cc2O)cc1	none
COc1ccc(NC(=O)CCCC(=O)OCC(F)(F)C(F)F)cc1	GPR151 ag 5.0 | GPR151 confirm inactive | GPR119 ag inactive
NC(=O)c1cccn1Cc1ccccc1Cl	GPR151 ag 5.2 | GPR151 confirm inactive | GPR119 ag inactive
O=C(CSc1ccc(-c2ccccn2)nn1)Nc1ccc(F)c(F)c1	none
CCC(C(=O)O)n1c(O)c(/C=C2\C=Nc3ccccc32)sc1=S (configuration not stated)	GPR151 ag 9.1 | GPR151 confirm inactive | GPR119 ag inactive
O=C(c1c(-c2ccccc2)oc2ccc(O)cc12)N1CCCCC1	GPR151 ag 4.9 | GPR151 confirm inactive | GPR119 ag inactive
Cc1ccc(S(=O)(=O)N2C(=O)CCC2C(=O)N2CCCC2)cc1 (configuration not stated)	none
Clc1ccc2c(c1)CCc1cccnc1C2=C1CCNCC1	GPR151 ag 7.8! | GPR151 confirm inactive | GPR119 ag inactive
COC(=O)CC1CS(=O)(=O)CC1CC(=O)OC (configuration not stated)	none
CSc1nc2sccn2c(=O)c1C(=O)NCc1ccccc1Oc1ccccc1	GPR151 ag 17 | GPR151 confirm inactive | GPR119 ag inactive
CSc1nc(Cl)c(Cc2ccc(OC(C)C)cc2)c(Cl)n1	none
O=C(CC1(O)C(=O)Nc2ccccc21)c1ccc([N+](=O)[O-])cc1 (configuration not stated)	none
COC(=O)c1ccc2c(=O)n(CC3CCCO3)c(SCC(=O)Nc3ccc(C)cc3)nc2c1 (configuration not stated)	none
CC1c2cccn2CCN1S(=O)(=O)c1ccccc1Cl (configuration not stated)	GPR151 ag 5.9 | GPR151 confirm inactive | GPR119 ag inactive
CN(CC(=O)NC1CCCC1)c1nnc(N2CCCC2=O)s1	GPR151 ag 6.1 | GPR151 confirm inactive | GPR119 ag inactive
O=C(NCc1ccc2c(c1)OCO2)C1CC2CCCN2C12C(=O)Nc1ccccc12 (configuration not stated)	GPR151 ag 5.1 | GPR151 confirm inactive | GPR119 ag inactive
CCOc1ccc(OC(=O)c2ccc(C(=O)Oc3ccc(OCC)cc3)nc2)cc1	none
C1=CC2CC1CC2CN1CCN(C2CCCCC2)CC1 (configuration not stated)	none
CCn1c2ccccc2c2cc(/C=N/n3cn[nH]c3=S)ccc21	GPR151 ag 5.0 | GPR151 confirm inactive | GPR119 ag inactive
COc1cc(NC(=O)c2ccc(Br)o2)cc(OC)c1	none
Cc1cc(C)n2nc(C(=O)N/N=C/c3cc([N+](=O)[O-])ccc3O)nc2n1	GPR151 ag 5.8 | GPR151 confirm inactive | GPR119 ag inactive
CCCCCn1c(SCc2ccccn2)nc2cc(C(=O)N3CCN(c4ccccc4)CC3)ccc2c1=O	GPR151 ag 5.1 | GPR151 confirm inactive | GPR119 ag inactive
Cc1cc([N+](=O)[O-])ccc1NC(=S)NC(=O)COc1ccccc1	GPR151 ag 7.3 | GPR151 confirm inactive | GPR119 ag inactive
Cc1ccc(OCC(=O)N/N=C\c2cccn2C)c([N+](=O)[O-])c1	GPR151 ag 5.3 | GPR151 confirm inactive | GPR119 ag inactive
COc1ccc(-c2cn3c(C(=O)N4CCc5ccccc54)csc3n2)cc1	GPR151 ag 18.6 | GPR151 confirm inactive | GPR119 ag inactive
O=C(CNc1ccc2ccccc2c1)N/N=C/c1cccnc1	none
CCOc1cc(C=C2C(=O)c3ccccc3C2=O)ccc1OC(C)=O	GPR151 ag 10.2 | GPR151 confirm inactive | GPR119 ag inactive
Oc1ccc(Nc2ncnc3ccc(I)cc23)cc1	GPR151 ag 8.2 | GPR151 confirm inactive | GPR119 ag inactive
O=C1N[C@@H](Cc2ccc(O)cc2)C(=O)N2CCN(C(=O)c3cc(F)ccc3F)C[C@H]12	GPR151 ag 5.7 | GPR151 confirm inactive | GPR119 ag inactive
NC(COP(=O)(O)O)C(=O)O (configuration not stated)	GPR151 ag 5.5 | GPR151 confirm inactive | GPR119 ag inactive
CCNC(=O)C(=O)NCC1CCCN1S(=O)(=O)c1ccc(C)cc1 (configuration not stated)	GPR151 ag 6.2 | GPR151 confirm inactive | GPR119 ag inactive
O=C(NCc1ccccc1)c1nnc(Cc2cccc(F)c2)o1	GPR151 ag 4.9 | GPR151 confirm inactive | GPR119 ag inactive
O=C(NCCO)C1CCCN(c2cccc3c2C(=O)N(C2CCCCCCC2)C3=O)C1 (configuration not stated)	GPR151 ag 5.8 | GPR151 confirm inactive | GPR119 ag inactive
COc1ccc(O)c(CNn2c(-c3cc(OC)c(OC)c(OC)c3)nc3ccccc3c2=O)c1	none
CCN(C(=O)Cc1nc(-c2ccc(OC)cc2)no1)c1ccccc1C	GPR151 ag 8.9 | GPR151 confirm inactive | GPR119 ag inactive
Cc1ccc(Sc2cc(C(=O)NC3CC3)c3ccccc3n2)cc1	GPR151 ag 5.4 | GPR151 confirm inactive | GPR119 ag inactive
Cc1ccc(OCCN2CCCC2)c([N+](=O)[O-])c1	GPR151 ag 5.3 | GPR151 confirm inactive | GPR119 ag inactive
O=C(CSC(=S)N1CCCCC1)c1ccc([N+](=O)[O-])cc1	GPR151 ag 6.1 | GPR151 confirm inactive | GPR119 ag inactive
O=C1NC(=S)S/C1=C\c1ccc2c(c1)OCO2	none
Cc1sc2ncnc(NCc3ccncc3)c2c1C	none
COc1cc(N2CCN(S(=O)(=O)Cc3ccccc3)CC2)nc(OC)n1	none
O=C1C(=O)N(CCN2CCOCC2)C(c2ccco2)/C1=C(/O)c1ccc(F)cc1 (configuration not stated)	GPR151 ag 6.7 | GPR151 confirm inactive | GPR119 ag inactive
N#Cc1cccc(C(=O)N(CC2CC2)C2CCN(CCc3cccs3)CC2)c1	none
COc1ccc(C)cc1NS(=O)(=O)c1ccc2c(c1)OCC(=O)N2	none
COC(=O)c1ccccc1N=Cc1c(C)[nH]n(-c2ccccc2)c1=O	none
CCOc1cc(C=C(C#N)C#N)ccc1OC(=O)c1cccs1	GPR151 ag 12 | GPR151 confirm inactive | GPR119 ag inactive
COc1cc(-c2nc3ccc(C(=O)NCCc4ccccc4)cc3nc2-c2cc(OC)c(OC)c(OC)c2)cc(OC)c1OC	none
CCOC(=O)C1(Cc2ccccc2C(F)(F)F)CCN(C(=O)CN2CCCC2=O)CC1	none
NCC(=O)N1CC(C(=O)Nc2nc3ccc(-c4cn[nH]c4)cc3s2)C(c2ccccc2)C1 (configuration not stated)	none
